High-throughput results from PubChem BioAssay.
Six1-Eya2 blk – Six1/Eya2 interaction inhibition; AlphaScreen GST-Six1/His-Eya2 binding, biochemical; active compounds read low; activity change, % (test concentration not listed); hit rate 0.56% among 360,000; in the data active = activity change below about -65%; inconclusive = mostly about -30% to -63%
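GST-Six1 + His-Eya2 (5X stock: 250/500 nM); Tris pH 8.0, 300 mM NaCl, 0.05% BSA, 0.02% Tween 20; GSH donor/Ni acceptor beads; 1 h 37 °C dark; AlphaScreen readout.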
CtBP-E1A blk – CtBP/E1A binding inhibition; AlphaScreen GST-E1A/His-CtBP binding, 1536-well; active compounds read low; activity change, % (no concentration beside the values); AID 651724; hit rate 0.49% among 340,000; in the data active = activity change below about -65%; inconclusive = mostly about -30% to -63%
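Protein mix (5X: 125 nM each GST-E1A, His-CtBP) was incubated with pinned compound 2 h at 37 deg C in dark, in 50 mM Tris pH 8.0 buffer with 300 mM NaCl. Glutathione donor and nickel acceptor beads followed; AlphaScreen signal read after 1 h.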
DT40 TDP1 CPT – DT40-hTDP1 cell growth loss with CPT; hit rate 12% among 420,000; chicken DT40 Tdp1-/-;hTDP1 cells + 20 nM CPT, ATP luminescence, 48 h; Potency, µM (doses to about 46.2 µM), inactives show at the top dose activity change, negative = growth inhibition, usual class: inhibitors; note: potency is the fitted concentration of half-maximal effect; nearly all actives have a fitted effect of over 55% in size
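Chicken DT40 Tdp1-/- cells stably complemented with human TDP1 were seeded at 400 cells/well in medium containing 20 nM camptothecin, exposed to pin-transferred compounds, and grown at 37 °C for at least 48 hr. Viability was read as ATP luminescence.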
IL1B secr inh – inhibitors of inflammasome signaling (IL-1 beta secretion); AID 743279; activity change, % at 57.5 µM; hit rate 4.7% among 360,000; THP-1 LPS/ATP IL-1B secretion, AlphaLISA, 16 h; active compounds read low; in the data active = activity change below about -50%; inconclusive = mostly about -30% to -49%
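Secreted IL-1B measured by AlphaLISA bead assay after 16 h compound exposure of THP-1 cells; compounds (final up to 57.5 uM) added 1 h before LPS (250 ng/mL) and ATP (1.25 mM) stimulation; lower signal means less secretion.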
DT40 TDP1 no CPT – qHTS for Inhibitors of human tyrosyl-DNA phosphodiesterase 1 (TDP1): qHTS in cells in absence of CPT; AID 686978, 2013; hit rate 15% among 420,000; DT40 Tdp1-/- hTDP1 cells, no CPT, ATP luminescence, 48 h; Potency, µM (series often up to 46.2 µM), inactives show at the top dose activity change, negative = growth inhibition, actives largely listed as inhibitors; note: potency is the fitted concentration of half-maximal effect; nearly all actives have a fitted effect of over 55% in size
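DT40 Tdp1-/-;hTDP1 cells, no CPT (DMSO vehicle only), 400 cells/well; compounds pin-transferred; ≥48 hr, 37 °C; CellTiter-Glo 30 min RT dark, luminescence read.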
TDP1 block – blocks human tyrosyl-DNA phosphodiesterase 1; Potency, µM (top dose mostly 130 µM), inactives show top-dose activity change, negative = inhibition, most hits filed as inhibitors; AID 485290; Q9NUW8; hit rate 0.28% among 350,000; recombinant TDP1, AlphaScreen DNA substrate cleavage; note: potency is the fitted concentration of half-maximal effect; nearly all actives have a fitted effect of over 40% in size
Target sequence (Q9NUW8 whole entry, looked up): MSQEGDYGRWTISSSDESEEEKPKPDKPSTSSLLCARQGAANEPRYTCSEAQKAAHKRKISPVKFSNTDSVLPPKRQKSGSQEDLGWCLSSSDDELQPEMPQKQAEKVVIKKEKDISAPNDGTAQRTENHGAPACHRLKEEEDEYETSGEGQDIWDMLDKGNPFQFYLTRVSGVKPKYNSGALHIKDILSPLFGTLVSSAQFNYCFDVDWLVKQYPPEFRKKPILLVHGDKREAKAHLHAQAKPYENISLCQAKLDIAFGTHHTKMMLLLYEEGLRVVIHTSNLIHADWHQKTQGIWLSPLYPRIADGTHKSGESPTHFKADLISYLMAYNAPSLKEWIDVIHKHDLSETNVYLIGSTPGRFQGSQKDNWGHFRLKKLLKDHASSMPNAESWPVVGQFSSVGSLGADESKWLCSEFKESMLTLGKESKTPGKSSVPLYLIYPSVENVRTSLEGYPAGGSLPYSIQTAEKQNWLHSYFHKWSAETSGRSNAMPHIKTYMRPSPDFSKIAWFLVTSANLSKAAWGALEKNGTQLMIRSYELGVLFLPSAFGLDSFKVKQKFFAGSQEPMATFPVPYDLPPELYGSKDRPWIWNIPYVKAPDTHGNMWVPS
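Compounds were preincubated with Tdp1 (1 nM final) for 15 min at room temperature before substrate (15 nM final) started a 5 min reaction; beads (10 ug/ml final) were then added for 10 min before AlphaScreen detection.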
Numbers without * were called inactive; ? = inconclusive; / = no result given; [ ] = remark or other dose. A selection: hits, their analogues and other compounds. The true share with any hit is near 18%. Unless noted, calls come from the whole dose curve; as a rule, active = well fitted curve in the direction sought with a large enough effect; inconclusive = small, poorly fitted or top-dose-only effect, or another doubt; inactive = no such curve, though single readings can be large; an effect the other way counts as inactive or inconclusive. % is set by controls: 0 for no effect and ±100 for the full control effect.

SMILES	Six1-Eya2 blk	CtBP-E1A blk	DT40 TDP1 CPT	IL1B secr inh	DT40 TDP1 no CPT	TDP1 block
CCOC(=O)c1ccc(NC(=O)CSc2nc3cc4ccccc4cc3[nH]2)cc1	/	/	23µM*	/	18µM*	-1%
Cc1ccc(S(=O)(=O)NCCc2nnc3ccc(SCc4ccccc4F)nn23)cc1	/	/	18µM*	/	21µM*	5%
COc1cc(C(=O)N2CCN(c3ccccc3F)CC2)ccc1OCC(=O)N1CCOCC1	16	0	-8%	8	7%	1%
CC(C)(C)c1ccc(OCCOc2ccc(C(C)(C)C)cc2NC=O)c(NC=O)c1	-3	/	21µM*	?	21µM*	0%
CO/N=C(\C(=O)N[C@@H]1C(=O)N2C(C(=O)O)=C(CSc3nc(=O)c(O)nn3C)CSC12)c1csc(N)n1 (stereo not given in full)	/	/	/	/	/	7.1µM*
Cn1c(=O)c2cc(NC(=S)NCc3ccccc3F)ccc2n1Cc1cccc(C(F)(F)F)c1	-3	-11	21µM*	-1	?	/
CN(C(=O)c1cccc(C(F)(F)F)c1)C1CCCc2ccccc21 (stereo not given)	11	3	?	20	?	-9%
NC(=O)SCC(=O)Nc1ccc(Cl)cc1	-2	0	21µM*	-89*	?	9%
Cc1c(C(=O)NCc2ccccc2)oc2ccc(S(=O)(=O)N3CCC4(CC3)OCCO4)cc12	2	-4	?	-11	21µM*	3%
COc1ccc(S(=O)(=O)NCc2ccc(C(=O)NCc3ccccc3)cc2)cc1	/	/	-18%	/	-9%	5%
CCOc1cccc(-c2nnc3sc(-c4cc(OC)c(OC)c(OC)c4)nn23)c1	2	-3	?	32	?	0%
O=C(O)c1cc2ccccc2c(Cc2c(O)c(C(=O)O)cc3ccccc23)c1O	/	/	0%	/	-15%	/
Cc1ccc(C(=O)NC(=S)Nc2ccc(NC(=O)c3cccc(Cl)c3)cc2)cc1	18	2	-28%	0	?	-1%
COCCOc1ccc(C(F)(F)F)cc1NC(=O)c1ccc(F)cc1	10	7	3%	10	-3%	-3%
CCOC(=O)C1CCCN(C(=O)c2cc(-c3ccccc3)nc3ccccc23)C1 (stereo not given)	4	9	0%	28	4%	-4%
O=C(NCC1CC1)c1onc(CSc2ccc(F)c(F)c2)c1C(=O)NCC1CC1	9	15	?	-7	?	-15%
CC(C)[C@H]1CN=C2N(CCNC(=O)CCC3CCCCC3)[C@H](Cc3ccc(O)cc3)CN21	2	-3	13µM*	-14	8.2µM*	4%
COc1ccc(-c2cc(C(=O)OCC(=O)c3cccc([N+](=O)[O-])c3)c3cc(C)ccc3n2)cc1	2	-6	15%	-13	-6%	5%
COc1ccc(-n2ncc(S(=O)(=O)c3ccccc3)c2-c2ccc(Cl)cc2)cc1	-8	1	26µM*	?	21µM*	5%
COc1cc(NC(=O)c2cc3c(C)nc4ccccc4c3o2)cc(OC)c1OC	?	-12	8.2µM*	-21	12µM*	7%
CCOc1cccc2sc(N(CCN(CC)CC)C(=O)c3ccco3)nc12	/	/	?	/	?	4%
COc1cccc(NC(=O)CN(C)C(=O)c2cc(-c3ccc(F)cc3)nc3ccccc23)c1	3	-1	?	-62*	?	0%
O=C(O)CSc1nc(-c2ccccc2)nc2c1CCCC2	0	1	-11%	41	19%	/
CCCCCCCN1C2=NCCN2c2ccccc21	4	1	12µM*	-55*	18µM*	0%
COc1ccc(Cc2nc3ccc(C(=O)NCCc4ccncc4)cc3o2)cc1OC	0	-4	-28%	0	-28%	0%
SMILES	Six1-Eya2 blk	CtBP-E1A blk	DT40 TDP1 CPT	IL1B secr inh	DT40 TDP1 no CPT	TDP1 block
COc1cc(C=NO)nc(-c2ccccn2)c1	-92*	3	1.3µM*	61	1.2µM*	/
Cc1ccnc2nc(C(=O)OCC(=O)Nc3ccccc3C(C)(C)C)nn12	-4	/	4%	0	10%	-5%
COc1ccc(-n2c(=O)c3ccc(C(=O)NCc4ccc(C)cc4)cc3n(CC(=O)Nc3ccc(F)cc3)c2=O)cc1	/	/	-6%	/	4%	0%
CCCCCCCC(=O)N1CCN(c2cc3c(cc2F)c(=O)c(C(=O)O)cn3CC)CC1	4	-2	23µM*	11	?	/
CCOC(=O)N1CCC(NC(=O)c2ccc(CS(=O)c3cccc(C)c3)o2)CC1 (stereo not given)	1	1	-13%	-6	-5%	3%
NC(=O)C1CCN(C(=O)c2ccccc2NC(=O)c2nsc3ccccc23)CC1	/	/	?	/	-8%	0%
O=C(CSc1nnc(NC(=O)c2ccco2)s1)Nc1ccc(F)cc1	20	/	-11%	-5	-3%	-3%
O=C(O)c1ccc(-n2nc(C(F)(F)F)c3c2-c2ccoc2CC3)cc1	-1	2	-21%	0	?	-13%
Cc1ccc(NC(=O)CCS(=O)(=O)c2ccccc2)cc1S(=O)(=O)N1CCOCC1	-1	-3	8%	0	-6%	0%
COc1cc(/C=C/c2ccc3cccc(O)c3n2)cc(Cl)c1OC	-14	-5	4.1µM*	-93*	4.1µM*	/
Cc1cccc(-c2nc(CCNC(=O)c3ccccc3Br)cs2)c1	/	/	18µM*	/	21µM*	2%
COC(=O)[C@@]12CCCCN1[C@H](c1ccc(-c3ccc(OC)cc3)cc1)[C@H]1C(=O)N(C)C(=O)[C@H]12	4	7	12µM*	-1	9.2µM*	0%
Cc1cc(N2CCN(C)CC2)nc2ccc(NC(=S)N3CCN(c4ccc(F)cc4)CC3)cc12	-1	-19	?	212	10µM*	-3%
CC1=NN(C(=O)COc2cc(C)ccc2C(C)C)C(O)(c2ccccc2)C1 (stereo not given)	-4	-2	5.8µM*	-22	26µM*	-1%
CS(=O)(=O)c1ccc(-c2cccc(NC(=O)COc3ccc(Cl)cc3)c2)nn1	7	-12	-1%	-2	16%	0%
O=C(O)c1cccc(NC(=S)NC(=O)c2ccc3ccccc3c2)c1	0	-1	1%	43	21%	7%
